# High-throughput results from PubChem BioAssay.
# IL1B secr inh: qHTS for Inhibitors of Inflammasome Signaling: IL-1-beta AlphaLISA Primary Screen; THP-1 LPS/ATP IL-1B secretion, AlphaLISA, 16 h; hits give low values; 360,000 compounds, 4.7% hits; activity change, % at 57.5 µM; AID 743279, 2014; in the data active = activity change below about -50%; inconclusive = mostly about -30% to -49%
#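 THP-1 cells pretreated 1 hr with compounds (up to 57.5 uM final), then stimulated with LPS (250 ng/mL final) plus ATP (1.25 mM final); secreted IL-1B measured by AlphaLISA after 16 hr, decreased signal indicating inhibition.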
# ELG1 DNA repair: qHTS screen for small molecules that inhibit ELG1-dependent DNA repair in human embryonic kidney (HEK293T) cells expressing luciferase-tagged ELG1; Potency, µM (top dose mostly 46.1 µM), without a hit: at the top dose activity change, negative = inhibition, usual class: inhibitors; 330,000 compounds, 2.3% hits; HEK293T ELG1-luciferase reporter, luminescence, 16 h; DNA damage induced by 5-fluorouridine; note: potency is the fitted concentration of half-maximal effect; nearly all actives have a fitted effect of over 55% in size
#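 Overnight (16 hr) co-exposure of 2,000 cells/well to 5-fluorouridine and compound at 37 °C preceded detection. Luciferase was quantified via ONE-Glo luminescence; loss of signal denotes inhibition.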
# HT1080 IDH1KD tx: qHTS for induction of synthetic lethality in tumor cells producing 2HG: qHTS for the HT-1080-IDH1KD cell line; HT-1080 IDH1 knockdown viability, ATP luminescence, 48 h; Potency, µM (highest dose often 46.1 µM), inactives show top-dose activity, negative = toxicity, usual class: cytotoxic; 360,000 compounds, 2% hits; AID 686971, 2013;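 note: potency is the fitted concentration of half-maximal effect; 0% = DMSO wells and -100% = cell-free medium wells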
#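 Assay cells: HT-1080 with IDH1 knockdown, 750 per well, RPMI/5% FBS. Exposure: 48 h at 37 °C following 2 h pre-incubation. Read: CellTiter-Glo luminescence; fitted concentration-response, curve class assigned.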
# DT40 TDP1 no CPT: qHTS for Inhibitors of human tyrosyl-DNA phosphodiesterase 1 (TDP1): qHTS in cells in absence of CPT | 420,000 compounds, 15% hits | Potency, µM (series often up to 46.2 µM), for the others: top-dose activity change, negative = growth inhibition, most hits filed as inhibitors | DT40 Tdp1-/- hTDP1 cells, no CPT, ATP luminescence, 48 h | AID 686978, 2013; note: potency is the fitted concentration of half-maximal effect; nearly all actives have a fitted effect of over 55% in size
#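 Readout: luminescence from CellTiter-Glo after 30 min in the dark at RT. Cells: DT40 Tdp1-/- with stable hTDP1, 400/well. Exposure: compounds alone, ≥48 hr, 37 °C.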
# HT1080-NT tox: qHTS for induction of synthetic lethality in tumor cells producing 2HG: qHTS for the HT-1080-NT fibrosarcoma cell line. AID 686970, 2013. HT-1080-NT fibrosarcoma viability, CellTiter-Glo ATP luminescence, 48 h. 360,000 compounds, 1.6% hits. Potency, µM (series often up to 46.1 µM), without a hit: at the highest dose activity, negative = less viability, usual class: cytotoxic;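 note: NT is the 2HG producing partner of a matched IDH1 knockdown line; potency is the fitted concentration of half-maximal effect; 0% = DMSO-treated cells and -100% = media-only wells without cells; nearly all actives have a fitted effect of over 55% in size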
#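 Viability of the 2HG-overproducing fibrosarcoma line after 48 hours of compound exposure at 37 degrees C was determined by luminescence with CellTiter-Glo, and concentration-effect curves were then fitted and categorized.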
# DT40 TDP1 CPT: qHTS for Inhibitors of human tyrosyl-DNA phosphodiesterase 1 (TDP1): qHTS in cells in presence of CPT. chicken DT40 Tdp1-/-;hTDP1 cells + 20 nM CPT, ATP luminescence, 48 h. Potency, µM (titrated, usually from 46.2 µM), inactives show at the highest dose activity change, negative = growth inhibition, hits mostly inhibitors. 420,000 compounds, 12% hits. AID 686979, 2013; note: potency is the fitted concentration of half-maximal effect; nearly all actives have a fitted effect of over 55% in size
#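 Chicken DT40 Tdp1-/- cells stably complemented with human TDP1 were seeded at 400 cells/well in medium containing 20 nM camptothecin, exposed to pin-transferred compounds, and grown at 37 °C for at least 48 hr. Viability was read as ATP luminescence.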
# Starred values were filed as active, the others as inactive; u = inconclusive; x = not tested or not shown; [ ] = remark or other dose. In the library only some 19% were active in any assay of this set; here they are far more common. Unless noted, calls come from the whole dose curve; as a rule, active = well fitted curve in the direction sought with a large enough effect; inconclusive = small, poorly fitted or top-dose-only effect, or another doubt; inactive = no such curve, though single readings can be large; an effect the other way counts as inactive or inconclusive. Unless noted, % is set by controls: 0 for no effect and ±100 for the full control effect.
SMILES,IL1B secr inh,ELG1 DNA repair,HT1080 IDH1KD tx,DT40 TDP1 no CPT,HT1080-NT tox,DT40 TDP1 CPT
CCOC(=O)C1CC(=NO)c2ccc(OC)c(OC)c2C1 (stereo unspecified),15,x,7%,u,20%,-8%
CCOc1ccc(CNCCNC(=O)c2nonc2N)cc1,-4,-1%,-9%,u,-10%,-19%
CN(Cc1ccc(Cl)cc1)C(=O)CNC(=O)C12CC3CC(CC(C3)C1)C2,-7,u,-20%,u,7%,18µM*
Cc1cccc(NC(=O)c2sc3nc4c(c(-c5cccs5)c3c2N)CN(C)CC4)c1,-86*,u,-13%,u,-5%,u
COc1ccccc1-c1csc(C(O)(c2ccccc2)C(F)(F)F)n1 (stereo unspecified),8,x,u,18µM*,u,u
C=COC(=O)c1sc2nc(C)cc(C)c2c1N,1,u,-10%,-20%,-12%,2%
C[C@H]1CN([C@@H](C)CO)C(=O)CCCn2cc(nn2)CO[C@@H]1CN(C)S(=O)(=O)c1cccc(F)c1,35,x,4%,-5%,-3%,-17%
Cc1ccc(CNC(=O)CNC(=O)[C@@H]2Cc3ccccc3CN2C(=O)OC(C)(C)C)cc1,-6,0%,-1%,u,1%,18%
CC1CCN(c2ccc(C(=O)NCc3ccco3)cc2[N+](=O)[O-])CC1,u,-1%,-19%,u,-6%,u
O=C(CSc1nnnn1-c1cccc2c1CCCC2)N1CCCC1,24,4%,9%,23µM*,2%,16µM*
COc1ccc(C2=CC(c3ccccc3F)n3ncc(C(=O)Nc4ccc(C)cc4)c3N2)cc1 (stereo unspecified),x,x,x,21µM*,x,5.2µM*
COc1ccc(-c2cc3c(nn2)-c2ccccc2C3=O)cc1,23,u,-15%,16µM*,-24%,26µM*
CCN(CC(=O)Nc1c(F)cccc1F)C(=O)c1nc2nccc(C)n2n1,0,15%,-2%,12%,-15%[9.24 µM],-22%
CCCC1=NN(C(=O)C(=O)Nc2ccc(Br)cc2)C(O)(C(F)(F)F)C1 (stereo unspecified),21,-17%,16µM*,4.6µM*,13µM*,4.1µM*
OC(c1ccc(F)c(F)c1)c1nc(-c2cccc3cccnc23)cs1 (stereo unspecified),-19,x,1%,u,-2%,u
CCCCCC(=O)Nc1ccc(S(=O)(=O)Nc2nccc(C)n2)cc1,20,5%,10%,-4%,3%,-7%
Cc1nn(C)c(C)c1Nc1ccc(N2C(=O)C3C4C=CC(C4)C3C2=O)cc1[N+](=O)[O-] (stereo unspecified),44,u,-1%,23µM*,17%,u
Cc1nc2ccc(NC(=O)COc3ccccc3[N+](=O)[O-])cc2s1,-11,4%,-9%,u,-5%,-7%
COC(=O)/C(C#N)=C/c1cc(C)sc1C,x,-12%,23%,-23%,28%,9%
Cc1ccccc1Nc1nc(N)nc(CSCC(=O)Nc2cccc(Br)c2)n1,-5,u,-1%,16µM*,2%,u
Cc1ccc(S(=O)(=O)N(C)c2ccc(OCC(=O)Nc3nc(-c4ccccc4)cs3)cc2)cc1,33,u,2%,13µM*,7%,16µM*
CCOc1ccc2nc(N(CCCN(C)C)C(=O)c3ccc(S(=O)(=O)N4CCCC4)cc3)sc2c1,0,1%,-11%,-29%,-17%,u
CC(=O)OC(c1nc2ccccc2c(=O)n1C1CC2(OC1=O)c1ccccc1N1C(=O)C(C)(C)N(O)C12)C(C)C (stereo unspecified),4,u,0%,21µM*,-4%,16µM*
O=C(N/N=C/c1c[nH]c2ccccc12)c1cccc([N+](=O)[O-])c1,-4,-14%,1%,-29%,1%,4%
COCCCN(C(=O)C1=COCCO1)c1c(N)n(Cc2ccccc2)c(=O)[nH]c1=O,-7,x,-2%,-17%,-1%,-2%
SMILES,IL1B secr inh,ELG1 DNA repair,HT1080 IDH1KD tx,DT40 TDP1 no CPT,HT1080-NT tox,DT40 TDP1 CPT
CCOc1ccc(C(=O)NC(C(=O)NCC(c2cccs2)N(C)C)C(C)C)cc1 (stereo unspecified),-8,14%,-2%,0%,1%,-23%
CCOc1ccc(-c2cc3c(=O)n(Cc4nc(-c5ccc(OC(C)C)cc5)oc4C)ccn3n2)cc1Cl,x,x,x,1%,x,-8%
Nc1nc(NCCN2CCOCC2)nc(NCc2ccccc2)c1[N+](=O)[O-],-2,-1%,-13%,18µM*,-6%,u
OC(c1cccc(F)c1)c1ncc(-c2ccc(Oc3ccccc3)cc2)[nH]1 (stereo unspecified),-23,x,u,u,16µM*,u
CCCCCCCCN1C(=O)[C@H](CC(=O)NCc2cccc3ccccc23)C[C@@]2(C(=O)OC)CC(C)(C)CC=C12,0,x,u,12µM*,u,-67%
COc1ccc(C(C(=O)NC2CCCC2)N(C(=O)c2snc(-c3ccc(F)cc3)c2N)c2ccccc2)cc1 (stereo unspecified),14,21%,0%,21µM*,5%,15µM*
CCCCN1CC(N2CCCCC2)CS1(=O)=O (stereo unspecified),-2,x,4%,6%,3%,10%
COc1ccc(-c2cc(=O)oc3cc(O)ccc23)cc1,17,u,u,7.3µM*,-25%,u
CC(C)C[C@@H]1Cc2[nH][nH]c(=O)c2[C@H](C)O1,44,x,5%,-29%,10%,4%
O=C(NCc1nnc2n1CCN(Cc1cccc(Cl)c1)CC2)c1cccc(F)c1,x,x,x,4.1µM*,x,5.2µM*
